Screen size: about 360,000 compounds; about 7,500 (2.1%) were called active. Inconclusive results (about 20%) are left out. Calls follow the shape of the dose curve; as a rule, active = well fitted inhibition curve with a large enough effect; inconclusive = small, poorly fitted or top-dose-only effect, or effect the other way; inactive = flat fitted curve, though single readings scatter. Shown is part of a subset that was picked to be rich in actives. Where a call stands in place of a potency, no number is given.
Experiment: Nrf2 qHTS screen for inhibitors; also: nearly all actives have a fitted effect of over 60% in size
Conditions: A549 ARE-Fluc reporter, luciferase luminescence, 18-24 h; series mostly up to 46 µM
Method in brief: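 Quantitative HTS in A549 cells stably bearing an antioxidant response element-firefly luciferase construct. Inhibition of Nrf2-driven transcription was scored by luminescence after 18-24 h of compound exposure at 37 °C.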
Potency is read from the fitted curve at half-maximal effect.

| SMILES | Potency |
| --- | --- |
| COc1ccc2c(c1)c(=Cc1ccc(N(C)C)cc1)c1cc(-c3ccccc3)[n+](C)n12 | 16.4 µM (active) |
| C=CC[C@@H](CC(=O)N[C@H](CO)Cc1ccccc1)C(=O)N[C@@H](COC(=O)[C@@H](CC=C)Cc1ccc(F)cc1)Cc1c[nH]c2ccccc12 | inactive |
| COc1ccc(CCNC(=O)c2ccc(NC(=O)CC3SC(N4CCCCC4)=NC3=O)cc2)cc1OC (centres undefined) | inactive |
| Cc1cc(NC(=O)CSc2nnnn2-c2ccc(F)cc2)no1 | inactive |
| CCc1ccc(OCCCn2c(CCCNC(=O)C3CCCCC3)nc3ccccc32)cc1 | inactive |
| Cc1ccc(-c2nc(=N)sn2Cc2ccccc2)cc1 | inactive |
| CC(=O)Nc1ccc(-c2csc(NC(=O)Nc3ccccc3)n2)cc1 | 16.4 µM (active) |
| O=C(CCS(=O)(=O)c1ccc2c(c1)NC(=O)CO2)Nc1cccc(C(F)(F)F)c1 | inactive |
| CC(=O)OCC(COC(C)=O)OC(C)=O | inactive |
| O=C(Nc1ccc(S(=O)(=O)Nc2nccs2)cc1)c1cccc(S(=O)(=O)N2CCOCC2)c1 | inactive |
| CN(C(=O)c1cccc(NC(=O)Cc2ccc(NC(=O)C3CCN(C(=O)C4CCCCC4)CC3)cc2)c1)C1CCC1 | inactive |
| CC(=O)NC(c1cccs1)c1cc(Br)c2cccnc2c1O (centres undefined) | inactive |
| Cc1ccc(N2CC(C(=O)Nc3ccc(S(=O)(=O)N4CCCC4)cc3)CC2=O)cc1C (centres undefined) | inactive |
| Cc1ccc(OCC(=O)NCCCNC(=O)c2ccco2)cc1C | inactive |
| C=CCn1c(=N)n(CC(O)COc2ccc(OC)cc2)c2ccccc21 (centres undefined) | inactive |
| CC(C[N+](C)(C)C)OC(N)=O (centres undefined) | inactive |
| CCN1C(=O)/C(=C\N2CCN(c3cccc(Cl)c3)CC2)SC1=S | inactive |
| CC(C)(C)OC(=O)C[C@@H]1C/C=C\C[C@@H](CC(=O)N(CCO)Cc2ccccc2)C(=O)N[C@H](Cc2ccccc2)COC1=O | inactive |
| COc1cccc(/C=C/C(=O)OCC(=O)N2CCN(c3ccccc3)CC2)c1 | inactive |
| O=C(NCC1CCCCC1)NCC1CCCCC1 | inactive |
| COc1ccc(CCC(=O)Nc2ccc(Cl)c(S(=O)(=O)N3CCOCC3)c2)cc1OC | 18.4 µM (active) |
| COc1cc(C(=O)N2CCN(S(=O)(=O)c3ccc(C(C)C)cc3)CC2)ccc1OCC(=O)N1CCOCC1 | inactive |
| Cc1ccc(-c2ccc(=O)n(Cc3ccc(F)cc3Cl)n2)cc1 | inactive |
| CC1(C)Cc2c(cnn2-c2cccc(F)c2)C(NC(=O)c2cc[n+]([O-])cc2)C1 (centres undefined) | inactive |
| O=C(c1ccc2c(c1)OCCO2)C1CCN(S(=O)(=O)c2cccc(F)c2)CC1 | 14.6 µM (active) |

| SMILES | Potency |
| --- | --- |
| C/C=C/c1ccc(OCC(=O)NNC(=O)CN(C)S(=O)(=O)c2ccc(C)cc2)c(OC)c1 | inactive |
| N#Cc1ccc(C(=O)Nc2nc(-c3cccs3)c(C(=O)C(F)(F)F)s2)cc1 | 5.17 µM (active) |
| COc1cccc(/C=N\NC(=O)C2=NNC(=O)C2C)c1O (centres undefined) | inactive |
| CCn1cc2nc(SCc3cccc(F)c3)n(CCc3ccccc3)c(=O)c2n1 | 23.1 µM (active) |
| COc1ccc(CN2C(=O)C(NC(=O)c3cccc(C)c3)(C(F)(F)F)N=C2c2ccccc2)cc1 (centres undefined) | inactive |
| Oc1ccc(CN2CCN(c3ncccn3)CC2)cc1 | inactive |
| CN1CCN(C(=O)c2ccc(-c3ccc(Br)cc3)o2)CC1 | inactive |
| Oc1ccccc1-c1nc2ccc(Cl)cn2c1Nc1ccc2c(c1)OCCO2 | inactive |
| CC(=O)OC1CCC2C3CCC4=C(CC(F)C(=O)C4)C3CCC12C (centres undefined) | inactive |
| CCCCN1CC(c2nc3ccccc3n2CCCCOc2ccc(C)cc2C)CC1=O (centres undefined) | inactive |
| CCNC(=O)c1ccc(OCC(=O)Nc2ccc(F)cc2)c(OC)c1 | inactive |
| CN(C)C(CNC(=O)c1cc2ccccc2o1)c1ccccc1 (centres undefined) | inactive |
| Cc1cccc(-c2nc(SCc3ccc(Br)cc3)n3[nH]c(=O)cc3n2)c1 | inactive |
| O=C1CC(c2ccccc2)=NN1c1ccc([N+](=O)[O-])cc1 | inactive |
| Cc1cccc(NC(=O)c2cccnc2Cl)n1 | inactive |
| CCN(C[C@H]1N[C@@](CC)(C(=O)OC)[C@H]2C(=O)N(Cc3ccccc3)C(=O)[C@@H]12)S(=O)(=O)c1ccccc1 | inactive |
| CC(C)Cc1cc(C(=O)Nc2cc(Br)ccc2O)no1 | inactive |
| O=C(Cc1cccs1)N1CCCC(c2nc(-c3ccc(S(=O)(=O)N4CCCC4)cc3)no2)C1 (centres undefined) | 23.1 µM (active) |
| COc1ccc(C(=O)CSc2nnnn2C)c(OC)c1 | inactive |
| Cc1cc(C)c(SCCc2ccncc2)c(C)c1 | 16.4 µM (active) |
| O=C(c1ccc(Cl)c(Cl)c1)N1CCCC1 | inactive |
| CC(=O)c1ccc(OCC(O)CN2CCN(S(=O)(=O)c3cccc(Br)c3)CC2)cc1 (centres undefined) | inactive |
| C=CCC[C@@H](Cc1ccc(F)cc1)C(=O)OC[C@@H](C)NC(=O)[C@H](CC=C)CC(=O)N(CCO)Cc1ccccc1 | inactive |
| CC1=Nc2cc(C(=O)N3CCC(C)CC3)ccc2Sc2ccc(Cl)cc21 | 16.4 µM (active) |

Source: PubChem BioAssay AID504444 (National Center for Advancing Translational Sciences (NCATS), 2011)
